Pf Dd2 inh: blocks in vitro growth of P. falciparum Dd2; hit rate 4.3% among 120,000; AID 1347417; P. falciparum Dd2 growth, SYBR Green, 72 h; Potency, µM (series often up to 28.9 µM), usual class: inhibitors; active means well fitted inhibition curve with a large enough effect; further: nearly all actives have a fitted effect of over 65% in size
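Infected erythrocytes (Dd2, 0.3% parasitemia, 2.5% hematocrit final) are added to compound in RPMI-1640/Albumax II medium, grown 72 h at 37C in low oxygen, then lysed with saponin/Triton-X containing SYBR Green and read by fluorescence.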
Hits are given with their value; - = inactive; ! = not active in a repeat. Many of the other results were omitted from the sample, so hits are more common in it than they were.

SMILES	Pf Dd2 inh
COc1ccc(OC2CN(CC3CC3)C2)cc1	-
COc1cccc(N2CC(C(=O)N3CCC(C(=O)NCC4CC4)C3)NC2=O)c1 (stereo not given)	-
CCN1c2cc(C(=O)Nc3ccc(SC)cc3)ccc2C(=O)N2CCCCC21 (stereo not given)	-
COc1cc(Cl)c(C)cc1NC(=O)C1CCCN(c2ncnc3onc(-c4ccc(F)cc4)c23)C1 (stereo not given)	11µM
O=C1NC(=NC2CCCCC2)C2(CCCN(Cc3ccc(F)cc3)C2)N1c1cc(F)cc(F)c1 (stereo not given)	7.9µM
O=C1NCc2ccccc2CC12CCN(Cc1ccccc1)CC2	-
CC(C)CS(=O)(=O)N[C@@H]1C[C@H](Cn2cc(CN(C)C)nn2)[C@@H](O)[C@H]1O	-
CC(C)CCN1C(=O)CC[C@]2(C(=O)NCc3ccncc3)CCCC[C@@H]12	-
COc1ccccc1CCNC(=O)C1CCN(c2nnc(C)c3c(C)n(-c4ccc(C)cc4)nc23)CC1	6.31µM
CC(C)Oc1ccc(C(=O)N2C[C@@H]3CCN(C)C[C@]3(C(=O)O)C2)cc1	-
COc1ccccc1OCCn1c(-c2ccc(Cl)cc2)nc2ccccc2c1=O	-
O=C(C1CC1)N1CCCC1c1nc(C2CCOCC2)no1 (stereo not given)	-
OCCC1CN(CCOc2ccc(F)cc2)CCN1CC1CCCCC1 (stereo not given)	8.9µM
COc1ccc(C(=O)N2CCC(c3nn(-c4ccc(Cl)cc4)c(=O)[nH]3)CC2)cc1	-
CCc1nc2c(c(-c3ccc(OC)cc3)n1)CN(C(=O)c1ccc(OC)cc1)CC2	-
O=C(CCc1ccccc1)N1CCC2(CC1)NC(=O)N(c1ccccc1)N2	-
CSc1ccc(-c2ccc3c(c2)C(=O)N2CCN(C(=O)CCC(=O)O)C[C@@H]2C(=O)N3)cc1	-
COc1cccc(CN2C[C@@H](CO)[C@H](c3nc(C)no3)C2)c1OC	-
CCn1nc(C)c(-c2cc(C(=O)NCC34CCC=C3N(C)C(=O)CC4)no2)c1C (stereo not given)	-
Cc1cccc2c1nc1n2[C@@H](CNCc2ccc(S(C)(=O)=O)cc2)COC1	-
COc1ccc(-c2cc(C[C@H]3CNCC[C@H]3CC(=O)NCc3ccccc3OC)no2)cc1	10µM
CC(C)(C)C1CCc2c(sc(NC(=O)c3cc(-c4ccc(F)cc4)on3)c2C#N)C1 (stereo not given)	-
O=C(c1cccc(OC(F)(F)F)c1)N1CCC(c2n[nH]c(=O)n2-c2ccccc2)CC1	-
O=C1CCN(S(=O)(=O)c2ccccc2)CCCC(C(=O)NCCN2CCOCC2)CCN1 (stereo not given)	-
Cc1ccc(CN2COc3ccc4c(-c5ccccc5)cc(=O)oc4c3C2)cc1	0.708µM
SMILES	Pf Dd2 inh
COc1ccc(Nc2c3c(nc4nncn24)CCC3)cc1OC	-
Cc1ccc(CN2CCC(CNC(=O)c3cc4ccc5cccnc5c4[nH]3)CC2)cc1	3.5µM
O=C1NCCCCCCN(C(=O)C2CCC2)[C@H]2CCCC[C@@H]12	-
O=C(c1cc[nH]c(=O)c1)N1C[C@@H](COCC2CC2)[C@H](c2ccccn2)C1	-
CCC(CC)NC(=O)CCC1CCN(C(=O)c2ccccc2Cl)CC1	-
CN(C)c1nccnc1OC1CCN(C(=O)c2ccncc2)C1 (stereo not given)	-
Cc1nn(C)c(C)c1CCC(=O)N1CCc2[nH]cnc2C1C(=O)O (stereo not given)	-
COc1ccc(-n2ncc(C(=O)N3CCOCC3)c2C2CCN(C(=O)OC(C)(C)C)CC2)cc1	-
O=C(c1coc(CN2CCOCC2)c1)N1CCC2(CC1)[C@H](O)C[C@@H]2O	-
CC(CNc1nccc(C2(c3ccccc3Cl)CCNCC2)n1)CN(C)C (stereo not given)	-
Cc1cccc(CN2CCCC(COc3ccccc3C(=O)N3CCOCC3)C2)c1 (stereo not given)	-
CN1C(=O)c2ccccc2Sc2ccc(NC(=O)N3CCN(c4cccc(Cl)c4)CC3)cc21	13µM
Cc1nocc1C(=O)N1C[C@@H](COc2ccccc2)[C@H](C(N)=O)C1	-
COc1ccc(-c2nnc(C[C@@H]3C[C@@H](C(C)C)[C@H](CN4CCN(C)CC4)C=C3C)o2)cc1	-
COc1ccc(CN2CCCC3(CC(C(C)C)=NO3)C2)cc1 (stereo not given)	-
O=C(NCc1cccs1)c1ccc2c(c1)n(Cc1cccc(F)c1)c(=O)c1ccnn12	5.6µM
NC(=O)Cn1ccc2cc(OCC3CCN(C(=O)CCc4ccccc4)CC3)cnc21	-
CN(C)C(=O)C1CCc2nnc(C(C)(C)C)n21 (stereo not given)	-
COc1ccc(OC)c(NC(=O)C2Cn3cccc3C(=O)N2)c1 (stereo not given)	-
CC1(C(=O)NCCc2ccccc2)CCCCC(=O)N1 (stereo not given)	-
CC[C@H]1CN(C(=O)c2ccc(F)cc2)CC[C@H]1CC(=O)O	-
CC(=O)N1C[C@@H](C(=O)NCCc2cccs2)[C@H](c2nc(C)no2)C1	-
COc1ccc(-c2noc(-c3cccn3CC(=O)Nc3cccc(Cl)c3)n2)cc1F	2.5µM
COc1ccc(CN2CCC3(C2)C(=NC2CCCCC2)NC(=O)N3c2cccc(OC)c2)cc1 (stereo not given)	2.8µM
C#CCN(C)C[C@@H]1C=C(C)[C@H](Cc2nnc(-c3ccc(C)cc3)o2)C[C@H]1C(C)C	-
SMILES	Pf Dd2 inh
CN1CCN(Cc2ccc(Nc3cnc4ccc(-c5ccccc5)nn34)cc2)CC1	2.2µM
Cc1c(C(=O)NCc2ccccc2Cl)sc2nc(-c3ccc(F)cc3)cn12	-
Cn1cnc(S(=O)(=O)N2CCCCC2c2nc(-c3ccncc3)n[nH]2)c1 (stereo not given)	-
COC(=O)[C@@H]1Cc2c([nH]c3ccccc23)[C@H]2C[C@@H](NCc3cccs3)C[C@@H](c3ccccc3F)N21	-
Cc1nn(Cc2ccccc2)c(C)c1[C@@H]1C=C[C@@H](NC(=O)Nc2cccc(C#N)c2)C1	-
COCCN1C(=O)CCC2(C(=O)Nc3cc(OC)cc(OC)c3)CCCC=C12 (stereo not given)	-
COc1ccc(-c2nnc(SCC(=O)NC3CCCCC3)nc2-c2ccc(OC)cc2)cc1	-
Cn1cc(S(=O)(=O)c2ccccc2)c(=O)c2cc(F)c(N3CCCCC3)cc21	-
CCC(CC)n1c(=O)n(Cc2cc(C(C)C)no2)c2cc(C(=O)O)cnc21	-
CNC(C)c1ccc(OC(F)(F)F)cc1 (stereo not given)	-
CC(C)(C)c1ccc(C(=O)N2CCN(CCc3ccccn3)CC2)cc1	-
CSCCC(NS(=O)(=O)c1ccc2c(c1)oc(=O)n2C)C(=O)N1CCN(c2cc(C)ccc2C)CC1 (stereo not given)	-
Cc1ccc(NC(=O)Cn2cccc2-c2nc(-c3ccc(F)cc3)no2)cc1F	-
O=C(NCc1cccs1)c1ccc(CSc2nc3ccncc3n2Cc2ccccc2F)cc1	13µM
Cc1ccn2c(Nc3c(C)cccc3C)c(-c3ccc(Cl)s3)nc2c1	7.94µM
COc1ccc2[nH]c(C[C@@H]3C[C@@H](C(C)C)[C@H](CNC(=O)C4CCC4)C=C3C)nc2n1	11µM
COC1C(=O)N(C2CCN(C(=O)NCc3ccc(C)cc3)CC2)C12CCOCC2 (stereo not given)	-
CCOC(=O)c1cc(-c2ccccc2)n(-c2cccc(C(=O)Nc3cccc(C)c3)c2)c1C	11µM

Source: PubChem BioAssay (National Center for Advancing Translational Sciences (NCATS))
